Source: PubChem
An excerpt weighted towards active compounds, which were near 0.5% of everything screened.
Menin MLL FP FL: qHTS Assay for Inhibitors Targeting the Menin-MLL Interaction in MLL Related Leukemias: Competition With Fluorescein Labeled MLL-derived Peptide | Fluorescence polarization, fluorescein-MLL peptide displacement from menin | FP activity change, % at 61.4 µM | 290,000 tested, under 10 active | AID 1766, 2009; active = well fitted curve in the direction sought with a large enough effect in the polarisation, not every such curve was filed as active; inconclusive = small, poorly fitted or top-dose-only effect, or effect the other way, or a change in a side signal; inactive = no such curve, though single readings can be large or run the other way; the % refers to the polarisation
CXXC DNA block: qHTS Fluorescence Polarization Assay for Inhibitors of MLL CXXC domain - DNA interaction | AID 2662, 2010 | MLL-CXXC / FITC-HOXA9 DNA fluorescence polarization | 290,000 tested, 0.037% active | Potency, µM (doses to about 115 µM), most hits filed as inhibitors | Histone-lysine N-methyltransferase 2A (Homo sapiens), Q03164; active = well fitted inhibition curve with a large enough effect in the polarisation, with a control signal flat, not every such curve was filed as active; inconclusive = small, poorly fitted or top-dose-only effect, or effect the other way, or a change in a side signal; inactive = no such curve, though single readings can be large or run the other way; the % refers to the polarisation
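Fluorescence polarization: 7 uM MLL-CXXC (stock) preincubated 5 min with compounds, then 50 nM fluorescein-HOX-A9 DNA (stock) added; 30 min ambient. Buffer 50 mM Tris-HCl pH 7.5, 50 mM NaCl, 1 mM DTT, 0.05% BSA.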
TRb-SRC2 inh: qHTS for Inhibitors of the Interaction of Thyroid Hormone Receptor and Steroid Receptor Coregulator 2. Thyroid hormone receptor beta (Homo sapiens), P10828. TRbeta-SRC2 peptide binding, fluorescence polarization; receptor liganded with 1 µM T3. Potency, µM (highest dose often 106 µM), hits mostly inhibitors. 280,000 tested, 0.065% active. AID 1469, 2008; active = well fitted inhibition curve with a large enough effect; inconclusive = small, poorly fitted or top-dose-only effect, or effect the other way; note: nearly all actives have a fitted effect of over 50% in size
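Decrease in fluorescence polarization of 20 nM Texas Red SRC2 coactivator peptide flagged inhibition of its binding to 0.6 uM TRb LBD; 1 uM T3 included, incubation 5 hr, ex 555/em 632 nm.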
TexasRed fluor: Total Fluorescence Counterscreen for Inhibitors of the Interaction of Thyroid Hormone Receptor and Steroid Receptor Coregulator 2; TRb/SRC2 Texas Red total fluorescence interference; Potency, µM (series often up to 106 µM); 280,000 tested, 0.29% active; AID 1479, 2009; active = well fitted curve in either direction with a large enough effect; inconclusive = small, poorly fitted or top-dose-only effect
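Human TRb ligand-binding domain at 0.6 uM with 20 nM Texas Red SRC2 peptide in Tris buffer containing 1 uM T3 and 5% DMSO, incubated with compound 5 h at ambient temperature. Total fluorescence (555/632 nm) calculated as parallel + 2 × perpendicular.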
RGS12 GoLoco inh: qHTS Assay for Inhibitors of RGS12 GoLoco Motif Activity (Red Fluorophore); Guanine nucleotide-binding protein G(i) subunit alpha-1 (Homo sapiens), P63096; Gai1:RGS12 GoLoco peptide FP, rhodamine, 10 min; Potency, µM (series often up to 61.6 µM), actives largely listed as inhibitors; 230,000 tested, 0.44% active; AID 880, 2007; active = well fitted inhibition curve with a large enough effect, not every such curve was filed as active; inactive = no such curve, though single readings can be large or run the other way; note: nearly all actives have a fitted effect of over 30% in size
Target sequence (P63096 whole entry, looked up): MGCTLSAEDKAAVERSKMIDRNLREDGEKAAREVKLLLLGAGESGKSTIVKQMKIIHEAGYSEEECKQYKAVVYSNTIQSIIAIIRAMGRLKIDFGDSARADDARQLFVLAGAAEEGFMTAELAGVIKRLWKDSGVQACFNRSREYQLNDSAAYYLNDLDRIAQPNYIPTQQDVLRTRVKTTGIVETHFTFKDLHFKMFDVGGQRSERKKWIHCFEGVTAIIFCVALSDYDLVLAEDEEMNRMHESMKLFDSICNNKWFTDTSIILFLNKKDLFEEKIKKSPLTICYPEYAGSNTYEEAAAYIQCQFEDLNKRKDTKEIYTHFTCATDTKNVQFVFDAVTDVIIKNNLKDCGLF
Menin-MLL TR inh: qHTS Assay for Inhibitors Targeting the Menin-MLL Interaction in MLL Related Leukemias: Competition With Texas Red Labeled MLL-derived Mutant Peptide; Potency, µM (doses to about 61.6 µM), actives largely listed as inhibitors; Menin + Texas Red MLL mutant peptide, fluorescence polarization; O00255; 270,000 tested, 0.23% active; active = well fitted inhibition curve with a large enough effect in the polarisation, with a control signal flat, not every such curve was filed as active; inconclusive = small, poorly fitted or top-dose-only effect, or effect the other way, or a change in a side signal; inactive = no such curve, though single readings can be large or run the other way; the % refers to the polarisation
Numbers stand for hits; 0 = inactive; ? = inconclusive; - = no result given; ! = not active in a repeat; [ ] = remark or other dose.

SMILES	Menin MLL FP FL	CXXC DNA block	TRb-SRC2 inh	TexasRed fluor	RGS12 GoLoco inh	Menin-MLL TR inh
CC1(C)[C@@H]([C@@H](Br)C(Br)(Br)Br)[C@H]1C(=O)O[C@H](C#N)c1cccc(Oc2ccccc2)c1	-	-	0	0	-	-
O=C(NCC(c1cccnc1)N1CCN(Cc2ccccc2)CC1)C(=O)Nc1ccc(F)cc1 (centres undefined)	-	-	0	0	-	-
Cc1cccc(NC(=O)/C(=C\c2cccs2)NC(=O)c2ccccc2)c1	0	0	?	0	0	?
CCOc1ccc(/C=C2/SC(=O)NC2=S)cc1	?	0	0	0	0	?
CN(C)c1nc(=O)n(C2CCC(O)CC2)c(=O)n1C (centres undefined)	-	-	0	0	-	-
CO[Si](CCCOCC1CO1)(OC)OC (centres undefined)	-	-	0	0	-	-
C=CCC(O)(C#Cc1ccccc1)c1ccccc1 (centres undefined)	0	-	0	0	0	0
S=C([S-])NCCNC(=S)[S-].[Mn+2]	-	-	0	0	-	-
CC[n+]1c(/C=C/N(C)c2ccccc2)oc2ccc(Cl)cc21	0	0	0	0	0	?
O=c1oc2c(O)c(O)cc3c(=O)oc4c(O)c(O)cc1c4c23	-	?	0	?	28µM!	-
CCn1c(SCC(=O)N2CCCCCC2)nc2ccccc2c1=O	0	0	-	-	-	0
CCN1C(c2ccccc2)=C(c2ccccc2)S/C1=C/C=C1\SC(=S)N(C)C1=O	?	0	?	18µM[fluorescent]	0	?
O=C(CS(=O)(=O)c1cccc2nsnc12)NCc1ccc(Cl)cc1	-	-	0	1.8µM[quencher]	-	-
CCc1cccc(NC(=O)Cn2c3[n+](c4ccc(C(F)(F)F)cc42)CCCCC3)c1	0	0	0	0	14.1µM	0
COc1ccc2c(c1)CCc1c(C(=O)Nc3c(C)nn(Cc4c(Cl)cccc4Cl)c3C)noc1-2	-	-	0	0.079µM[quencher]	-	-
C[Si]1(C)O[Si](C)(C)O[Si](C)(C)O[Si](C)(C)O1	-	-	0	0	-	-
Cc1ccc(C)c(NC(=O)CN(CCc2ccccc2)S(=O)(=O)c2ccccc2)c1	-	-	0	0	-	-
CCOC(=O)c1c(C)oc2ncnc(N3CCN(c4ccccc4)CC3)c12	-	-	0	0	-	-
O=S(=O)(Nc1cccc2cccnc12)c1ccccc1O	0	-	0	0	-	0
CCOc1ccc(C2CC(=O)Nc3nc(SCc4ccccc4C)[nH]c(=O)c32)cc1OC (centres undefined)	-	-	0	0	-	-
O=C(O)[C@H](/C=C\c1ccccc1)c1ccccc1	-	-	-	-	0[14.2 µM]	-
[ClH+][Cu][ClH+].[Cu].[OH2+]c1ccc2ccccc2c1CN1CCCCC1.[OH2+]c1ccc2ccccc2c1CN1CCCCC1	-	-	-	-	0[14.2 µM]	-
O=c1ccc2ccccc2[nH]1	0	-	0	0	-	0
O=C1OC2(c3ccccc31)c1cc(I)c(O)c(I)c1Oc1c2cc(I)c(O)c1I	?	-	?	40µM[fluorescent]	-	?
CCN1C(=O)/C(=C/C=C2/Sc3ccc4ccccc4c3N2CCO)SC1=S	?	0	0	0	0	?
SMILES	Menin MLL FP FL	CXXC DNA block	TRb-SRC2 inh	TexasRed fluor	RGS12 GoLoco inh	Menin-MLL TR inh
COc1cc(OC)cc(OC)c1	0	0	0	0	18µM	0
CC1=CC2=C(OC1N(C)C)c1cccc3cccc(c13)C2=O (centres undefined)	?	0	40µM	0	18µM	28µM
COC(=O)C(c1ccc(OC)c(OC)c1)C1c2ccccc2C=C(C)N1C(=O)OC (centres undefined)	0	-	0	0	0	0
O=C(Nc1ccc2nc(-c3ccco3)c(-c3ccco3)nc2c1)NC1CC1	?	?	0	35.5µM[quencher]	0	?
O=C(Nc1cc(Cl)cc(Cl)c1)c1ccc(F)c(S(=O)(=O)N2CCc3ccccc32)c1	-	-	0	0	-	-
Cc1cc(N2CCCC2)ccc1/C=C1/C(=O)N(C)C(=S)N1C	?	?	0	0	0	22µM
Cc1ccc(CNC(=O)Cn2c(=O)cc(C)c3c(C)nn(-c4cccc(F)c4)c32)cc1	-	-	0	0	-	-
NC(=O)c1ccsc1N	?	0	0	0	20µM	0
CCN(CC)c1ccc(NC2=C(Cl)C(=O)c3ccccc3C2=O)cc1	-	0	28µM	0	7.9µM	?
CCOC(=O)CC(O)(CC(=O)OCC)C(=O)OCC	-	-	0	0	-	-
CCCCCCCCCCCCN	-	-	0	0	-	-
CCCC(=Nc1ccc(N)cc1)C1=C(O)C(C(=O)OC)C(C)(C)CC1=O (centres undefined)	0	0	35µM	45µM[fluorescent]	14µM	-
COc1ccccc1CNS(=O)(=O)c1ccc2c(c1)CC(C)N2C(=O)C1CC1 (centres undefined)	0	0	-	-	-	0
O=S(=O)(O)c1cc(O)c2c(N=Nc3ccc(Nc4ccccc4)c4c(S(=O)(=O)O)cccc34)cc(S(=O)(=O)O)cc2c1	0	?	0	20µM[quencher]	-	?
CCOC(=O)N1CCN(Cc2nc3cc(NC(C)=O)ccc3n2C(C)C)CC1	-	-	0	0	-	-
CCCCCC(CC)COC(=O)CC(C(=O)OCC(CC)CCCC)S(=O)(=O)O (centres undefined)	0	-	-	-	-	0
C[n+]1cccc(CNC(=O)/C=N/O)c1	0	0	0	0	14µM	-
CCOc1ccc2nc3cc(NCc4ccc(OC)cc4)ccc3c(N)c2c1	?	0	-	-	-	11µM
CC1CCCC(C)N1C(=O)Cn1cc(/C=C2/C(=O)Nc3ccccc32)c2ccccc21 (centres undefined)	0	-	0	0	6.3µM	?
Cc1ccc(NC(=O)CC(=O)Nc2ccc(C)cc2C)c(C)c1	0	0	-	-	-	?
Cc1cccn2c(=O)c(/C=C(\C#N)C(=O)NC3CCS(=O)(=O)C3)c(N3CCC(C(N)=O)CC3)nc12 (centres undefined)	0	0	0	0.0003µM[quencher]	0	0
CC(=O)OCC[n+]1c(C)n(-c2ccccc2)c2ccc(Cl)cc21	0	0	0	0	8.9µM	0
COc1cc(Cl)c(NC(=O)c2cc(S(=O)(=O)N3CCCCC3)c[nH]2)c(OC)c1	-	-	0	20µM[quencher]	-	-
COc1ccc(C(=O)Nc2cccc(-c3nc4cccnc4s3)c2C)c(OC)c1	-	-	0	100µM[quencher]	-	-
Cc1cccc2sc(N)nc12	-	-	0	0	0	-
O=S(=O)(O)c1ccc(N=Nc2cc(S(=O)(=O)O)c3ccccc3c2O)c2ccccc12	-	-	?	100µM[fluorescent]	-	-
CC(=O)Nc1ccc(-c2ccccc2)s1	0	0	0	0	18µM	0
